# Experimental data taken from PubChem BioAssay (NCI).
# About 79,000 compounds went through this panel and 15% of them were active in at least one assay; those are over-represented in the sample as a whole. Unmarked numbers belong to inactive results. Active and inactive are the calls of the source. No stated cut-off is given here; in the data, active means growth inhibition above about 70%; inactive means the rest.
# Columns and labels:
# [1] = NCI Yeast Anticancer Drug Screen. Data for the rad50 strain (AID 155);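 further: 0% = growth of vehicle-only cultures of the same strain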; conditions: S. cerevisiae rad50 strain growth inhibition, hits give high values; at 50.0 µM unless noted
# Procedure, shortened: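 Cells are treated with compound, grown, and their growth is then scored against vehicle-only cultures of the same repair-deficient yeast strain.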
# [2] = NCI Yeast Anticancer Drug Screen. Data for the mec2-1 strain (AID 157); conditions: S. cerevisiae mec2-1 strain, hits give high values; at 50.0 µM unless noted
# Procedure, shortened: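 Each compound was tested on mec2-1 yeast, a strain altered in DNA damage repair or cell cycle control. Growth inhibition is reported relative to vehicle.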
# [3] = NCI Yeast Anticancer Drug Screen. Data for the sgs1 mgt1 strain (AID 161);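 further: 0% = growth of cultures given vehicle only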; conditions: S. cerevisiae sgs1 mgt1 strain, hits give high values; at 50.0 µM unless noted
# Procedure, shortened: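 Inhibition of yeast growth, normalised to vehicle-treated controls, is reported for a strain bearing genetic alterations in DNA damage repair.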
# [4] = NCI Yeast Anticancer Drug Screen. Data for the cln2 rad14 strain (AID 165);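 further: 0% = growth equal to vehicle treated cultures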; conditions: S. cerevisiae cln2 rad14 strain, hits give high values; at 50.0 µM unless noted
# Procedure, shortened: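 Test compounds were added to cln2 rad14 yeast cultures; inhibition of growth was then determined by comparison with vehicle treatment.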
# [5] = NCI Yeast Anticancer Drug Screen. Data for the bub3 strain (AID 167); conditions: S. cerevisiae bub3 mutant strain, hits give high values; at 50.0 µM unless noted
# Procedure, shortened: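 Part of a panel of yeast mutants defective in DNA damage repair or cell cycle regulation. Each strain is grown with compound, and inhibition is calculated relative to solvent-treated cultures.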
# [6] = NCI Yeast Anticancer Drug Screen. Data for the mlh1 rad18 strain (AID 175); conditions: S. cerevisiae mlh1 rad18 strain growth inhibition, hits give high values; at 50.0 µM unless noted
# Procedure, shortened: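 Inhibition values reflect reduced growth of mutant yeast versus vehicle-treated controls following compound exposure; the mutations affect DNA damage repair.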
Structure (SMILES),growth inhibition [1],growth inhibition [2],growth inhibition [3],growth inhibition [4],growth inhibition [5],growth inhibition [6]
Cc1c(Cl)cccc1C(=O)O,-3.15%,10.7%,3.65%,-3.15%,-10%,27.6%
ClC(Cl)(Cl)c1ncnc2nc[nH]c12,-15.1%,-11.8%,0.5%,9.95%,-16.9%,13.3%
CC(=O)c1cc(Cc2cc(C)cc(C)c2O)c(O)c(Cc2cc(C)cc(C)c2O)c1,18.9%,11.6%,28.9%,33.7%,17.4%,4.05%
C=CC(C)(C)c1c(OC)cc(-c2ccccc2)oc1=O,-7.65%,-34.4%,29.6%,-23%,20.6%,-9.9%
Nc1ccc(NC(=O)Nc2ccccc2)cc1,5.65%,-19.2%,-0.7%,-32.4%,-22.3%,-15.1%
O=C(Cc1ccccc1)C(c1ccccc1)C(c1ccccc1)c1ccccc1 (stereo not drawn),-12.8%,-11.8%,5.25%,13.6%,-2.25%,-1.25%
CC(=O)[CH-]C(=O)c1ccccc1.CC(=O)[CH-]C(=O)c1ccccc1.CC[C@H](/C=C/C(C)[C@H]1CCC2[C@@H]3CC=C4C[C@@H]([O-])CC[C@]4(C)C3CC[C@@]21C)C(C)C.CC[C@H](/C=C/C(C)[C@H]1CCC2[C@@H]3CC=C4C[C@@H]([O-])CC[C@]4(C)C3CC[C@@]21C)C(C)C.Cl.[Ti+4] (stereo partly drawn),8%,2.65%,19.3%,-12.1%,24.6%,9.55%
CCOC(=O)CC(CC(=O)OCC)NC(=O)c1ccc(N(C)C(=O)OCc2ccccc2)cc1,40.1%,5.55%,34.9%,32.9%,14.7%,39.9%
Cc1nc2[nH]ncc2c(=O)n1-c1ccccc1Cl,6%,-4.1%,5.95%,5.35%,3.75%,9%
Cc1[nH]nc2c1C(=O)C=C(N(CCO)c1ccccc1)C2=O,-24.6%,5.35%,2.25%,11.2%,-11.9%,-6.55%
CN(C)CCNC(=O)Nc1cccc2ccccc12,16%,8.35%,-0.8%,16.6%,-6.5%,2.25%
O=C(NNC(=O)c1ccc(Cl)c(Cl)c1)c1ccccc1,-13.8%,3.1%,-6.05%,-7.95%,2.75%,-15.9%
Cc1cc(OC(=O)c2c(-c3c(Cl)cccc3Cl)noc2C)n(-c2ccc(NC(=O)c3c(-c4c(Cl)cccc4Cl)noc3C)cc2)n1,36.8%,24.8%,19.7%,13%,28.1%,25.9%
COc1cc([C@@H]2c3cc4c(cc3[C@H](OC3OC5COC(c6ccco6)OC5C(O)C3O)C3COC(=O)[C@@H]32)OCO4)cc(OC)c1OC (stereo partly drawn),7.25%,18.8%,7.6%,17.9%,0.2%,-42%
NC1(CC(=O)O)CCN(Cc2ccccc2)CC1,4.05%,13%,3.9%,-7.05%,-1.15%,2.4%
CC(C)N(CC(C)(C)O)C(=O)c1ccccc1,-5.35%,11.7%,17.1%,6.1%,-14.7%,-8.4%
C=C1CC2CC[C@@]34C[C@@H]5O[C@@H]6C(O[C@H]7CC[C@H](CC(=O)OC8[C@@H](C)C9OC%10C[C@]%11(C[C@@H]%12O[C@@]%13(C[C@@H](C)[C@@H]%12O%11)C[C@H](C)[C@@H]%11OC%12CC(C(O)CO)OC%12C[C@@H]%11O%13)OC%10CC9O[C@H]8C[C@H]8O[C@@H](CC[C@@H]1O2)C[C@@H](C)C8=C)O[C@@H]7[C@@H]6O3)C5O4 (stereo partly drawn),79.8% (active),74.6% (active),76.5% (active),69.8%,83.2% (active),78.5% (active)
CC(C)OC(=S)SC1CCCCC1=O (stereo not drawn),-0.45%,-8.1%,-4.35%,-66.2%,-6.2%,-8.25%
O=C(O)C[N-]CC(=O)O.OO.[O]=[V],-16.9%,1.5%,-1.7%,-30.7%,3.75%,3.55%

Structure (SMILES),growth inhibition [1],growth inhibition [2],growth inhibition [3],growth inhibition [4],growth inhibition [5],growth inhibition [6]
CC1=Nc2ccccc2C12C(c1ccccc1)C(c1ccccc1)C(=O)N1c3ccccc3CC12 (stereo not drawn),-2.25%,-16.4%,-33.6%,20.1%,-14.3%,-1.65%
COCCOC(=O)OCCOC,-1.5%,3.65%,4.75%,-31.7%,-12.8%,11.7%
O=C(CSC(=S)N1CCOCC1)Nc1nc2c(s1)CCCC2,-15.1%,-32%,-28.2%,2.6%,-1.65%,-16.3%
O=C1c2ccccc2C(=O)c2c1ccc1c3ccccc3n(-c3ccccc3)c21,7.4%,4.2%,18.4%,-5.2%,6.65%,15.7%
CC1(C)OCC2OC3(c4nc(C#N)c(N)o4)OC(C)(C)OC3C2O1 (stereo not drawn),-18.8%,-7.05%,-48%,-1.7%,-39.2%,-75%
CCc1ccc(NC(=O)c2ccc(Cl)cc2Cl)cc1,4.9%,34.5%,7.7%,2.95%,11.8%,0.95%
COc1ccc(O)cc1C=O,-6.4%,-7.05%,-10.6%,4%,-7.35%,-4.75%
CC1=C(C)CC2(CCCCC2=O)S(=O)C1 (stereo not drawn),-34.8%,-28.8%,-9.85%,11.1%,15.8%,2.55%
C=CCc1cn(C2CC(OC(=O)c3ccc(Cl)cc3)C(COC(=O)c3ccc(Cl)cc3)O2)c(=O)[nH]c1=O (stereo not drawn),-8.85%,-3.6%,-18.8%,-8.6%,0.6%,-2.4%
C/C=C(/Br)C(=O)O,-11.6%,-6%,-10.2%,-53.5%,-5.2%,-12.9%
CC(C)C(=O)Nc1nc2nc[nH]c2c(=O)[nH]1,11.6%,-23.6%,24.9%,12.8%,-7.95%,-22.9%
Oc1ccc(Br)cc1/C=N/c1nc2ccccc2s1.Oc1ccc(Br)cc1/C=N/c1nc2ccccc2s1.[Cu],38%,40.9%,0.05%,15.3%,-0.25%,43.5%
Cc1cccc(C2=N/C(=C\c3ccc(N(C)C)cc3)C(=O)O2)c1,20.2%,6%,7.7%,18.2%,3.05%,-6.1%
Cc1cc(OCC(=O)O)cc(C)c1C,1%,-8.5%,-15.1%,-18.6%,-4.55%,-1.45%
O=C(O)CCCCCCC(=O)O,2.1%,-4.85%,2.85%,2.95%,0.9%,-2.3%
Cc1ccc(NCC(=O)N2CC(=O)Nc3ccccc32)c(C)c1,-26.2%,-39.1%,-43.8%,-3.4%,-27.7%,-31.3%
O=C(CO[N+](=O)[O-])OC/C=C/c1ccccc1,-4.25%,5.35%,-2%,-0.65%,2.55%,8.6%
C=C1N(C=O)C(C)(C)N(O)C1(C)C,16.7%,15.7%,15.6%,28.1%,12.2%,10.9%
O=C(N1CCN(C(=O)S(=O)(=O)c2ccccc2)CC1)S(=O)(=O)c1ccccc1,29.9%,-16.9%,19.8%,20.1%,1.85%,-3.55%
